Rows were chosen to be rich in hits. Some 19% of all compounds tested hit in one or more screens of this group.
TDP1 cell noCPT: qHTS for Inhibitors of human tyrosyl-DNA phosphodiesterase 1 (TDP1): qHTS in cells in absence of CPT; DT40 Tdp1-/- hTDP1 cells, no CPT, ATP luminescence, 48 h; Potency, µM (titrated, usually from 46.2 µM), actives largely listed as inhibitors; actives 15% (n = 420,000); AID 686978, 2013; also: nearly all actives have a fitted effect of over 55% in size
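Stably hTDP1-transfected Tdp1-null chicken DT40 cells were treated with library compounds minus camptothecin and grown for at least 48 hr at 37 °C, after which cellular ATP was quantified by luminescence.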
IL-1B inflam inh: qHTS for Inhibitors of Inflammasome Signaling: IL-1-beta AlphaLISA Primary Screen | THP-1 LPS/ATP IL-1B secretion, AlphaLISA, 16 h; active compounds read low | activity change, % at 57.5 µM | actives 4.7% (n = 360,000) | AID 743279, 2014; in the data active = activity change below about -50%; inconclusive = mostly about -30% to -49%
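Secreted IL-1B measured by AlphaLISA bead assay after 16 h compound exposure of THP-1 cells; compounds (final up to 57.5 uM) added 1 h before LPS (250 ng/mL) and ATP (1.25 mM) stimulation; lower signal means less secretion.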
TDP1 cell CPT: qHTS for Inhibitors of human tyrosyl-DNA phosphodiesterase 1 (TDP1): qHTS in cells in presence of CPT. chicken DT40 Tdp1-/-;hTDP1 cells + 20 nM CPT, ATP luminescence, 48 h. Potency, µM (highest dose often 46.2 µM), hits mostly inhibitors. actives 12% (n = 420,000); also: nearly all actives have a fitted effect of over 55% in size
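Chicken DT40 Tdp1-/- cells complemented with human TDP1, 400 cells/well, exposed to compounds plus 20 nM camptothecin for at least 48 h at 37 C; viability read as ATP content by CellTiter-Glo luminescence.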
HT1080 IDH1KD tx: qHTS for induction of synthetic lethality in tumor cells producing 2HG: qHTS for the HT-1080-IDH1KD cell line; Potency, µM (series often up to 46.1 µM), usual class: cytotoxic; AID 686971, 2013; actives 2% (n = 360,000); HT-1080 IDH1 knockdown viability, ATP luminescence, 48 h
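After a 2 h attachment period, IDH1KD HT-1080 cells took pin-transferred compound for 48 h at 37 °C; ATP-based luminescence after 10 min room-temperature reagent incubation reported viability.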
HT1080NT lethal: qHTS for induction of synthetic lethality in tumor cells producing 2HG: qHTS for the HT-1080-NT fibrosarcoma cell line; Potency, µM (doses to about 46.1 µM), usual class: cytotoxic; HT-1080-NT fibrosarcoma viability, CellTiter-Glo ATP luminescence, 48 h; actives 1.6% (n = 360,000);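 also: NT is the 2HG producing partner of a matched IDH1 knockdown line; nearly all actives have a fitted effect of over 55% in size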
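Compounds were tested in concentration-response format on HT-1080-NT cells for 48 hours at 37 degrees C. Cell viability came from CellTiter-Glo luminescence; curves were classified by r2, response magnitude and activity.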
Each line names hits and unclear results; the compound was inactive in the other large screens. Unless noted, calls follow the shape of the dose curve; as a rule, active = well fitted curve in the direction sought with a large enough effect; inconclusive = small, poorly fitted or top-dose-only effect, or another doubt; inactive = no such curve, though single readings can be large; an effect the other way counts as inactive or inconclusive.

CS(=O)(=O)c1ccc(NC(=O)c2cc3c(cc2Cl)N2CCCCCC2=NS3(=O)=O)cc1	none
O=C(Nc1ccc(S(=O)(=O)NC2=NCCCCC2)cc1)c1ccc(Cl)c([N+](=O)[O-])c1	TDP1 cell noCPT 23µM, IL-1B inflam inh -96, TDP1 cell CPT inconclusive, HT1080NT lethal inconclusive
Cc1ccc(/C=N/NC(=O)c2ccoc2C)o1	none
COc1ccc(Cc2nc3ccc(C(=O)N(C)CCc4cnn(C)c4)cc3o2)cc1OC	TDP1 cell noCPT 8.2µM, TDP1 cell CPT inconclusive
Cc1ccc(Cl)cc1NC(=O)CCS(=O)(=O)c1cccc2nonc12	TDP1 cell noCPT inconclusive, TDP1 cell CPT 14.6µM
O=C(NCc1ccccc1)c1ccc(CS(=O)Cc2ccc(Cl)cc2)o1 (stereo not drawn)	TDP1 cell CPT inconclusive
COc1ccc(-c2csc3ncnc(Nc4ccc(O)cc4)c23)cc1	TDP1 cell noCPT inconclusive, TDP1 cell CPT inconclusive
Clc1ccc(CSc2nccn2Cc2ccccc2)cc1	TDP1 cell noCPT 16µM, IL-1B inflam inh -73, TDP1 cell CPT inconclusive
COc1cccc(-c2nc3ccc(C(=O)NC(C)Cc4cccnc4)cc3o2)c1 (stereo not drawn)	TDP1 cell noCPT inconclusive, IL-1B inflam inh inconclusive, TDP1 cell CPT 9.2µM
O=C(Nc1ccc(N2CCOCC2)c(Cl)c1)c1cccnc1Cl	none
CC(C)NC(=O)CSc1nnc2sc3ccccc3n12	none
C/C(N)=C(/C#N)C(=O)CSc1nc2scc(-c3ccc(F)cc3)c2c(=O)n1C	TDP1 cell noCPT inconclusive
COC(=O)c1cnc(Nc2nc(C(N)Cc3ccc(Cl)cc3)cs2)nc1C(F)(F)F (stereo not drawn)	TDP1 cell noCPT 23µM, TDP1 cell CPT inconclusive, HT1080 IDH1KD tx inconclusive, HT1080NT lethal inconclusive
COc1ccccc1NC(=S)Nc1cccc2cnccc12	TDP1 cell noCPT 23.1µM, TDP1 cell CPT 25.9µM, HT1080 IDH1KD tx inconclusive, HT1080NT lethal inconclusive
CS(=O)(=O)c1ccccc1-c1nc(-c2cc(C(F)(F)F)cc(C(F)(F)F)c2)no1	TDP1 cell CPT inconclusive
COc1ccc(Cc2nc(-c3ccccc3)no2)cc1	none
Cc1cc(Oc2ccc(Cl)cc2Cl)nc(C#N)n1	TDP1 cell noCPT 17.8µM, TDP1 cell CPT 11.2µM (no result: IL-1B inflam inh)
Cc1cc(C([O-])=C(C(=S)Nc2ccccc2)[n+]2ccccc2)c(C)n1-c1ccccc1	TDP1 cell noCPT inconclusive, TDP1 cell CPT inconclusive
CCn1c(C)c2c(C)nnc(C)c2c1C	none
NC(=S)NN=C1CCCCCCCC1	TDP1 cell noCPT inconclusive, TDP1 cell CPT 2.3µM
Cc1cc(C)c(C#N)c(SCC(=O)c2cccs2)n1	TDP1 cell noCPT inconclusive, IL-1B inflam inh -98.5
O=C(Cn1cccc1C(=O)c1ccccc1)NCc1ccccn1	none
Cc1ccccc1NS(=O)(=O)c1cc(C(=O)NCc2ccco2)ccc1C	none
CCOc1cc2c3c(c1)C1(Nc4ccccc4S1)C(=O)N3C(C)(C)CC2C (stereo not drawn)	TDP1 cell noCPT inconclusive, TDP1 cell CPT 18.4µM, HT1080 IDH1KD tx inconclusive, HT1080NT lethal inconclusive
CN(C)c1ncc2nc(-c3ccc(Cl)cc3)c(=O)n(CCC#N)c2n1	none (no result: IL-1B inflam inh, HT1080 IDH1KD tx, HT1080NT lethal)
O=C(OC1CCc2ccccc2C1=O)c1ccccc1O (stereo not drawn)	TDP1 cell noCPT 16µM, TDP1 cell CPT 23µM
S=c1nccc(-c2ccc3c(c2)CCO3)[nH]1	TDP1 cell noCPT inconclusive, TDP1 cell CPT 10.3µM
CCN(CC)CCOC(=O)c1ccc(NC(=O)c2cn(-c3ccccc3)nc2-c2cccs2)cc1	TDP1 cell noCPT 21µM, IL-1B inflam inh -53, TDP1 cell CPT inconclusive, HT1080 IDH1KD tx inconclusive, HT1080NT lethal 21µM
CCOc1cccc(C2CC(=O)Nc3cc4c(cc32)OCCO4)c1 (stereo not drawn)	TDP1 cell noCPT 5.8µM, TDP1 cell CPT 5.2µM (no result: IL-1B inflam inh, HT1080 IDH1KD tx, HT1080NT lethal)
COc1ccccc1C1CC(c2ccccc2)=NN1C(=S)Nc1ccccc1 (stereo not drawn)	TDP1 cell noCPT inconclusive, TDP1 cell CPT inconclusive
Nn1c(-c2ccc(F)cc2)nc2ccccc2c1=O	IL-1B inflam inh inconclusive
COc1cccc(CNC(=O)CCCn2ccc3cc(S(=O)(=O)N4CCCC4)ccc32)c1	TDP1 cell noCPT inconclusive, TDP1 cell CPT inconclusive
CN(C(=O)COC(=O)/C=C/c1ccc(S(=O)(=O)N2CCc3ccccc32)cc1)C1CCS(=O)(=O)C1 (stereo not drawn)	none
c1ccc2c(CCc3c[nH]c4ccccc34)ccnc2c1	TDP1 cell noCPT 16µM, TDP1 cell CPT 13µM (no result: IL-1B inflam inh, HT1080 IDH1KD tx, HT1080NT lethal)
Cc1ccc(Nc2nc(NCCCN3CCOCC3)nc(N)c2[N+](=O)[O-])cc1C	TDP1 cell noCPT 18µM, TDP1 cell CPT inconclusive
O=C(NCC(c1cccnc1)N1CCN(Cc2ccccc2)CC1)C(=O)Nc1cccc(F)c1 (stereo not drawn)	TDP1 cell noCPT 23µM, TDP1 cell CPT 26µM (no result: IL-1B inflam inh, HT1080 IDH1KD tx, HT1080NT lethal)

Screening results: PubChem BioAssay, National Center for Advancing Translational Sciences (NCATS)
